# According to PubChem BioAssay (NCATS):
# Results filed as inconclusive are left out. Entries that show only a call come without a potency. Activity calls are given as the source filed them. Calls follow the shape of the full dose curve.
# Assay: Cytotoxicity counterscreen for inhibitors of SARS-CoV-2 cell entry (AID 1645845); also: nearly all actives have a fitted effect of over 50% in size
# Conditions: cell viability (SARS-CoV-2 entry assay cells); series mostly up to 57.1 µM
# Source text: Assay Provider: Wei Zheng, Ph.D.
# National Center for Advancing Translational Sciences, National Institute of Health, Rockville, MD.
# SARS-CoV-2 spike protein, within the viral envelope, mediates viral attachment and infection of host cells. The SARS-CoV-2 spike protein specifically binds to the host receptor ACE2 (Angiotensin-converting enzyme 2). This interaction promotes endocytosis of the viral particle, additional events lead to viral-host cell membrane fusion and release of the viral contents, allowing viral replication.
# While SARS-CoV-2 requires BSL-3 facilities for live virus work, pseudo-typed partices (PP) that incorporate SARS-CoV-2 spike proteins without replication elements could facilitate studies on viral entry mechanisms in a BSL-2 setting. This PP cell entry assay could also enable screening of small molecule compound libraries in BSL-2 setting to identify inhibitors of SARS-CoV-2 cell entry. To eliminate false positive compounds, ATP content cytotoxicity assay was screened in the same cell line.
# SEQUENCE No. (e.g., 1, 2, 3, etc.); […] (e.g., Cells, Incubation, Reagent, etc.); VALUE and DESCRIPTION.
# 1. Cells. Seed 1500 HEK293-ACE2 cells (Expi293F with stable expression of human ACE2) in 2 uL/well media (DMEM, 10% FBS, 1x L-glutamine, 1x Pen/Strep, 1 ug/ml puromycin) in white 1536-well assay plates (Greiner #782073).
# 2. Incubation. Incubate at 37 C with 5% CO2 overnight (~16 h).
# 3. Compounds. Dispense 23 nL/well compounds in DMSO via pin transfer.
# 4. Incubation. Incubate for 1 h at 37C 5% CO2.
# 5. Reagent. Dispense 2 uL/well of media (DMEM, 10% FBS, 1x L-glutamine, 1x Pen/Strep, 1 ug/ml puromycin).
# 6. Incubation. Incubate at for 48h at 37C 5% CO2
# 7. Reagent. Dispense 4 uL/well of ATPLite 1step luminescence assay reagent (PerkinElmer #6016739).
# 8. Incubation. Incubate for 15 min at room temperature.
# 9. Detection. Read luminescence signal (Viewlux plate reader, PerkinElmer). Data was normalized with wells containing cells as 100%, and wells without cells (media only control) as 0%.
# Potency is read from the fitted curve at half-maximal effect.
Structure (SMILES),Potency,"activity change, negative = cytotoxicity",outcome
Cc1cc(-c2nc3cc(F)ccc3s2)ccc1NC(=O)[C@@H](N)CCCCN,22.4 µM (active),,
CSC[C@H]1CN(Cc2c[nH]c3c(N)ncnc23)C[C@@H]1O,inactive,,
CC(C)c1c(-c2ccccc2)nc2c(C#N)c[nH]n2c1=O,inactive,,
CC/C(=C(/c1ccc(/C=C/C(=O)O)cc1)c1ccc2[nH]ncc2c1)c1ccc(F)cc1Cl,inactive,,
CN(CCOc1ccc(C[C@H](Nc2ccccc2C(=O)c2ccccc2)C(=O)O)cc1)c1ccccn1,inactive,,
CC(CC(c1ccccc1)c1ccccc1)NC(C)(C)C (stereo not given),inactive,,
N[C@@H](C(=O)N[C@@H]1C(=O)N2C(C(=O)O)=C(Cl)CC[C@H]12)c1ccccc1,inactive,,
CCCCCCCCCCCCCCCCCC(=O)OCC(C)O (stereo not given),inactive,,
C/C=C(/C)C(=O)O[C@H]1C(C)=CC23C(=O)C(C=C(CO)[C@@H](O)[C@]12O)[C@H]1[C@@H](C[C@H]3C)C1(C)C (stereo not given in full),inactive,,
CN1C(=O)C[C@@H](C(=O)N[C@@H](Cc2cnc[nH]2)C(=O)N2CCC[C@H]2C(N)=O)NC1=O,inactive,,
Nc1nccn2c(C3CCC(C(=O)O)CC3)nc(-c3cc4cccc(Cl)c4[nH]3)c12 (stereo not given),inactive,,
O=C(OCc1ccccc1)c1cccnc1,inactive,,
C=C1/C(=C/C=C2\CCC[C@]3(C)[C@@H]([C@H](C)CCCC(C)(C)O)CC[C@@H]23)C[C@@H](O)[C@@H](OCCCO)[C@@H]1O,inactive,,
CN(C)CCNC(=O)COc1c2cccc1Cc1cccc(c1OCC(=O)NCCN(C)C)Cc1cccc(c1OCC(=O)NCCN(C)C)Cc1cccc(c1OCC(=O)NCCN(C)C)C2,,-11.8% [at 11.3 µM] (inactive),
CC(C)=CCC[C@](C)(O[C@@H]1O[C@H](CO[C@@H]2O[C@H](CO)[C@@H](O)[C@H](O)[C@H]2O)[C@@H](O)[C@H](O)[C@H]1O)[C@H]1CC[C@]2(C)[C@@H]1[C@H](O)C[C@@H]1[C@@]3(C)CC[C@H](O[C@@H]4O[C@H](CO)[C@@H](O)[C@H](O)[C@H]4O[C@@H]4O[C@H](CO)[C@@H](O)[C@H](O)[C@H]4O)C(C)(C)[C@@H]3CC[C@]12C,inactive,,
Cc1cc(/C=c2/sc3nc4ccccc4n3c2=O)c(C)n1-c1ccccc1,inactive,,
CNC(C)[C@@H](O)c1ccc(O)cc1 (stereo not given in full),inactive,,
CNC(C)CC1CCCC1 (stereo not given),inactive,,
CC(C)(CO)n1cc(C(=O)c2cncc(NC(=O)Cc3ccc(Cl)cn3)c2)c2cnc(N)nc21,inactive,,
Nc1c(Br)cc(Br)cc1CNC1CCC(O)CC1 (stereo not given),inactive,,

Structure (SMILES),Potency,"activity change, negative = cytotoxicity",outcome
CC(C)(C)NC(=O)[C@H]1CC[C@H]2[C@@H]3CC=C4C=C(C(=O)O)CC[C@]4(C)[C@H]3CC[C@]12C,inactive,,
COC(F)(F)C(Cl)Cl,inactive,,
CC1=CC(=C(c2ccc(N)cc2)c2ccc(N)cc2)C=CC1=N,8.91 µM (active),,
CN(C)Cc1ccccc1,inactive,,
CCC(C)(C)OC(=O)N[C@@H](Cc1c[nH]c2ccccc12)C(=O)N[C@@H](CCSC)C(=O)N[C@@H](CC(=O)O)C(=O)N[C@@H](Cc1ccccc1)C(N)=O,inactive,,
C[N+](C)(C)CCOP(=O)([O-])OP(=O)(O)OC[C@H]1OC(n2ccc(N)nc2=O)[C@H](O)[C@@H]1O (stereo not given in full),,,inactive [at 0.702 µM]
CCCCc1cc2c(=O)c(C(=O)OC)c[nH]c2cc1OCc1ccccc1,inactive,,
COc1ccc2c(=O)c(C)c(-c3ccccc3)oc2c1CN(C)C,inactive,,
O=CCCCC=O,inactive,,
COC(=O)[C@H]1[C@@H](O)[C@@]2(O)c3c(OC)cc(O[C@@H]4O[C@@H]([C@@H](O)CO)CO[C@H]4OC)cc3O[C@@]2(c2ccc(OC)cc2)[C@@H]1c1ccccc1,inactive,,
COc1ccc([C@@H]2CC(=O)c3c(O)cc(O[C@@H]4O[C@H](CO[C@@H]5O[C@@H](C)[C@H](O)[C@@H](O)[C@H]5O)[C@@H](O)[C@H](O)[C@H]4O)cc3O2)cc1O,inactive,,
O=C(NCc1ccccc1)c1csc(Nc2ccncn2)n1,inactive,,
CN1C(=O)[C@@H](NC(=O)c2cc(Cc3ccccc3)on2)COc2ccccc21,inactive,,
CC(C)OC(=O)[C@H](C)N[P@](=O)(OC[C@H]1O[C@@H](n2ccc(=O)[nH]c2=O)[C@](C)(F)[C@@H]1O)Oc1ccccc1,inactive,,
CC(C)C[C@H](NC(=O)[C@@H](Cc1c[nH]c2ccccc12)NC(=O)[C@H](Cc1ccc(O)cc1)NC(=O)[C@H](CO)NC(=O)[C@H](Cc1c[nH]c2ccccc12)NC(=O)[C@H](Cc1cnc[nH]1)NC(=O)[C@@H]1CCC(=O)N1)C(=O)N[C@@H](CCCN=C(N)N)C(=O)N1CCC[C@H]1C(=O)NCC(N)=O,inactive,,
Cc1[nH]c(/C=C2\C(=O)Nc3ccccc32)c(C)c1CCC(=O)O,inactive,,
C[C@H]1C[C@H]2[C@H]3CCC4=CC(=O)C=C[C@]4(C)[C@@]3(F)[C@@H](O)C[C@]2(C)[C@@]1(OC(=O)c1ccccc1)C(=O)CO,inactive,,
NC1CCCN(c2c(/C=C3\SC(=O)NC3=O)cccc2-c2ccccc2)C1 (stereo not given),inactive,,
COc1ccc(Oc2cc(NCCC(F)(F)F)c3ncc(-c4ccc(C(=O)NC5CC5)c(C)c4)n3n2)c(F)c1F,inactive,,
COC1(O[C@H]2CC[C@H]3[C@@H]4CC[C@H]5C[C@@H]6S[C@@H]6C[C@]5(C)[C@H]4CC[C@]23C)CCCC1,inactive,,
